ROS inducer = raises reactive oxygen species in U2OS cancer cells; U2OS ROS induction, H2DCF-DA fluorescence; ROS induction (% of piperlongumine), % at 10 µM; 46,000 compounds, 2% hits; AID 624156; in the data active = ROS induction above about 79%, passing the limit was not always enough;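 also: 0% = DMSO vehicle median and 100% = reference compound median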
Active calls of the source: *. The entries come from a sample that favours hits as a whole.

SMILES | ROS inducer
CCCCN(C)C(=O)c1c[nH]c2ccc(S(=O)(=O)Nc3cccc(OC)c3)cc2c1=O | -11
COc1ccc(NC(=O)N(C)C[C@@H]2Oc3ccc(NC(=O)C4CC4)cc3CC(=O)N([C@H](C)CO)C[C@H]2C)cc1 | 120*
CC(C)n1c(SCC(=O)Nc2ccccc2Cl)nc2cc(Cl)ccc21 | -6
C[C@@H]1CCCCO[C@@H](CN(C)C(=O)Nc2ccccc2)[C@@H](C)CN([C@H](C)CO)C(=O)c2cc(NS(=O)(=O)c3cccs3)ccc2O1 | 9
C[C@H](CO)N1C[C@H](C)[C@H](CN(C)Cc2ccc(C(F)(F)F)cc2)Oc2c(NC(=O)c3ccc(-c4nccs4)cc3)cccc2C1=O | 24
COc1ccc(C2=Nc3ccccc3SC(c3ccccc3)C2)cc1 (stereo unspecified) | 39
COC(=O)c1ccc2nc[nH]c2c1 | -19
C[C@H]1CN([C@@H](C)CO)C(=O)c2cccc(NC(=O)c3ccc(-c4nccs4)cc3)c2O[C@@H]1CN(C)Cc1ccc(C(=O)O)cc1 | -10
O=C(COc1ccc([N+](=O)[O-])cc1)Nc1cccnc1 | 0
O=C(Nc1nc2ccc(Cl)cc2s1)C1CN(C(c2ccccc2)c2ccccc2)C1 | 10
O=C1NCCN1CCNC(=S)Nc1ccc(OC(F)(F)F)cc1 | -11
CNC(=O)Cn1ncc2c3ccccc3n(Cc3cc(C)ccc3C)c2c1=O | 10
CCCC(C(N)=O)C1=NC2(CCCCC2)Cc2ccccc21 (stereo unspecified) | -11
COc1ccc(C(=O)Nc2ccccc2C(=O)NC(C(=O)O)C(C)C)cc1 (stereo unspecified) | -12
C=CCN1C(=O)/C(=C/c2cn(C(C)CC)c3ccccc23)C(=O)NC1=S (stereo unspecified) | 65
COC(=O)c1ccccc1NC(=O)COc1ccc(C)c(C)c1 | 0
O=C(/C=C/c1ccccc1)Nc1ccc(N2CCN(c3ccc(C(F)(F)F)cn3)CC2)nc1 | -2
Cc1ccc(CSc2nnc(-n3c(=O)c(C#N)cc4c(=O)n5ccccc5nc43)s2)cc1 | 189*
C[C@@H]1CN([C@@H](C)CO)C(=O)c2cc(NC(=O)Cc3cn(C)c4ccccc34)ccc2O[C@H]1CN(C)Cc1ccc(Cl)c(Cl)c1 | 35
Cc1cccc(NC(=O)CNC(=O)OCc2ccccc2)c1 | -11
Cc1ccsc1-c1nc(CSCC(=O)O)c(C)o1 | -16
CCOC(=O)c1sc2nc(SCC(=O)C(C)(C)C)n(Cc3ccccc3Cl)c(=O)c2c1C | -1
C[C@@H]1CCCCO[C@@H](CN(C)S(=O)(=O)c2cccs2)[C@@H](C)CN([C@H](C)CO)C(=O)c2cc(NS(=O)(=O)c3ccc(F)cc3)ccc2O1 | 102*
CCc1ccc(Nc2nc(-c3cc4ccccc4oc3=O)cs2)cc1 | -3
NS(=O)(=O)c1ccc(NC(=O)/C=C/c2ccccc2)cc1 | -7
SMILES | ROS inducer
CCC(Sc1nnc(C)n2c1cc1oc(C)cc12)C(=O)Nc1cccc(OC)c1 (stereo unspecified) | 96*
COc1ccc(-c2cnc3c(c2)C(=O)N([C@H](C)CO)C[C@H](C)[C@H](CN(C)C)O3)cc1 | 7
CCC(Cc1ccccc1)NS(=O)(=O)c1ccc2c(c1)CC(C)N2C(=O)C1CC1 (stereo unspecified) | -16
O=C(NO)c1cccc(C(=O)N/N=C/c2cn(Cc3ccccc3)c3ccccc23)c1 | 10
COC(=O)CCCCCCC(=O)N/N=C/c1ccc(O)cc1 | 16
CC1CCN(S(=O)(=O)c2cc(Br)ccc2Br)CC1 | 13
NC(=O)[C@H]1[C@@H]2C(=O)O[C@@H](c3ccccc3)[C@@H](c3ccccc3)N2[C@@H](c2ccc(OCCO)cc2)[C@]12C(=O)Nc1ccc(C#CC3=CCCCC3)cc12 | 28
Fc1nc(N2CCOCC2)c2c(c1Cl)Oc1ccccc1O2 | 9
O=C(CSc1nc2ccccc2c(=O)n1CCc1ccccc1)c1ccc(Cl)cc1 | -6
COc1ccc(NC(=O)N(C)C[C@@H]2Oc3ncc(C#CCN(C)C)cc3C(=O)N([C@H](C)CO)C[C@@H]2C)cc1 | -6
Cc1sc(NC(=O)c2ccccc2)c(C(=O)N2CCCCC2)c1C | 68
Cc1noc(C)c1NC(=O)Nc1ccc2c(c1)C(=O)N([C@@H](C)CO)C[C@@H](C)[C@@H](CN(C)C(=O)Nc1c(C)noc1C)O2 | 2
CC(C)(C)c1cc(C(C)(C)C)n(-c2ccc(NC(=O)COCC(=O)O)cc2)n1 | -5
CC1=C(CO)C(=O)OC([C@@H](C)C2CC[C@H]3C4C[C@H]5O[C@]56[C@@H](O)C=CC(=O)[C@]6(C)C4CC[C@]23C)C1 (stereo partly specified) | 138*
Cn1c(=O)c(-c2nc(-c3ccccc3)cs2)cn(-c2ccccc2)c1=O | -9
O=C(N/N=C/c1cc(F)ccc1O)c1ccccn1 | -1
O=C1N(Cc2ccccc2)Cc2ccccc2[C@H]2OC(c3ccc(OCCCO)cc3)=N[C@@]12CCS(=O)(=O)c1ccccc1 | 243*
O=C1N(CCS(=O)(=O)c2ccccc2)c2ccccc2[C@@H]2OC(c3ccc(OCCCO)cc3)=N[C@]12CCS(=O)(=O)c1ccccc1 | 74
O=C(Nc1ccc(NC(=S)NC(=O)c2cc3ccccc3o2)cc1)c1ccco1 | 16
Cc1nn(CC(=O)Nc2ccc(F)cc2)c(C)c1[N+](=O)[O-] | 4
O=C(O)CC1(Cc2nc(-c3ccc(Cl)cc3)no2)CCCC1 | -2
CCC(Sc1nc2c(cc1C#N)CCCCC2)C(=O)Nc1cc(C)on1 (stereo unspecified) | 2
c1ccc(-c2nnc(SCC3COc4ccccc4O3)nc2-c2ccccc2)cc1 (stereo unspecified) | -4
C[C@@H]1CN([C@H](C)CO)C(=O)Cc2cc(NC(=O)Cc3cn(C)c4ccccc34)ccc2O[C@@H]1CN(C)Cc1ccc(C(=O)Nc2ccccc2N)cc1 | 86*
Cc1ccc(SC(=O)c2c(C)noc2-c2cc(C)on2)cc1 | 109*
SMILES | ROS inducer
C[C@H]1CN([C@@H](C)CO)C(=O)c2cc(NC(=O)Cc3cn(C)c4ccccc34)ccc2O[C@H]1CN(C)Cc1ccc(-c2ccccc2)cc1 | 18
C[C@@H]1CN([C@H](C)CO)C(=O)Cc2cc(NC(=O)Cc3ccccc3)ccc2O[C@@H]1CN(C)CC1CCCCC1 | 23
NNC(=O)c1csc(-c2cccs2)n1 | -8
OC(c1ccccc1)c1nnc(SCc2ccc(Br)cc2)n1-c1ccccc1 (stereo unspecified) | 10
Cc1ccc(SCC(=O)Nc2cc(C)on2)cc1 | -6
CCCn1c(N)nc2c1c(=O)n(C)c(=O)n2C | 0
O=C(NCc1ccco1)c1ccc(Cn2c(=S)[nH]c3ccc(Br)cc3c2=O)cc1 | 81*
N#Cc1c(C(F)(F)F)cc(-c2cccs2)nc1SCC(=O)c1ccccc1 | 747*
Cc1ccc(S(=O)(=O)c2[nH]nc3ccc(Cl)cc23)cc1 | 4
O=S(=O)(NC1CCCCC1NC1CCCCC1)c1ccccc1 (stereo unspecified) | -6
COc1ccc(-c2c(C#N)c(SCC(=O)c3ccccc3)nc3c2C(=O)CC(C)(C)C3)cc1 | 138*
COCCOC(=O)N1C(=O)[C@@]2(c3ccccc31)[C@H](C(=O)N1CCc3cc(OC)c(OC)cc3C1)[C@H]1C(=O)O[C@H](c3ccccc3)[C@H](c3ccccc3)N1[C@@H]2c1ccc(O)cc1 | 185*
C[C@@H]1CCCCO[C@H](CN(C)C)[C@@H](C)CN([C@H](C)CO)C(=O)c2cc(NS(=O)(=O)c3ccc(F)cc3)ccc2O1 | 93*

Screening results: PubChem BioAssay, Broad Institute
